The full data set covers some 7,900 targets. This sample favours those with a hit. About 0.6% of all pairs of compound and target were hits.
Columns and labels:
Assay in all cases: log2 fold change, soluble protein after heating vs DMSO (PISA); higher = thermal stabilisation; K562 cells, 10 uM, 30 min; active = over 0.2 and 3.5 SD of the protein, either way, in both replicates (recomputed)
erlotinib = compound: C#Cc1cccc(Nc2ncnc3cc(OCCOC)c(OCCOC)cc23)c1 [erlotinib]
Procedure, shortened: (§1)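 K562 cells (2×10^6 cells/mL) were treated with 10 μM compound for 30 min, and aliquots were heated for 3 min over 48°C-58°C. Pooled aliquots were extracted in PBS with 0.5% NP-40 at 4°C, and the supernatant after 21,000xg for 90 min was measured by TMTpro 16plex LC-MS/MS with channel sums equalised. Reported thermal stability, relative to control samples and from duplicates, is a log2 fold change.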

[1] = compound: C/C(=N\NC(=O)C1=CC(=CC=C1)S(=O)(=O)N2CCOCC2)/C3=C(C=CC(=C3)Cl)O
Procedure, shortened: as §1

[2] = compound: C1=CC(=C(C=C1Cl)C2=NC3=NC=CN=C3C(=N2)NC4=CC=NC=C4)F
Procedure, shortened: as §1

[3] = compound: C1=CC(=CC=C1C2=NC3=C(N2)C=C(C=C3)C(=O)N)OC4=CC=C(C=C4)Cl
Procedure, shortened: as §1

[4] = compound: C1=CC2=C(C=CC(=C2)/C=C\3/C(=O)NC(=NCC4=CC=CS4)S3)N=C1
Procedure, shortened: as §1

[5] = compound: C1=CC2=NC=CN=C2C=C1/C=C/3\C(=O)NC(=O)S3
Procedure, shortened: as §1

[6] = compound: C1=CC=C(C=C1)C2=NC(=C(N2)C3=CC=NC=C3)C4=CC(=C(C=C4)Cl)O
Procedure, shortened: as §1

[7] = compound: C1=CC=C2C(=C1)C3=NNC4=CC=CC(=C43)C2=O
Procedure, shortened: as §1

[8] = compound: C1CCN(C1)C(=O)NC2=CC=CC(=C2)NC3=NC=C(C(=N3)NCCC4=CN=CN4)Br
Procedure, shortened: as §1

[9] = compound: C1CN(CCC1(CC2=CC=C(C=C2)Cl)N)C3=NC=NC4=C3C=CN4
Procedure, shortened: as §1

Measured: log2 fold change

CLCN3 (UniProt P51790)
inactive: erlotinib -0.024 | [1] 0.079 | [2] -0.053 | [3] -0.045 | [4] 0.023 | [5] 0.07 | [6] -0.01 | [7] -0.03 | [8] -0.032 | [9] 0.055

CHCHD1 (UniProt Q96BP2)
inactive: erlotinib -0.034 | [1] -0.007 | [2] -0.048 | [3] 0.027 | [4] -0.135 | [5] -0.003 | [6] -0.057 | [7] 0.039 | [8] 0.022 | [9] -0.091

CLTB (UniProt P09497)
inactive: erlotinib 0.106 | [1] -0.042 | [2] 0.038 | [3] -0.05 | [4] -0.02 | [5] 0.039 | [6] 0.069 | [7] 0.028 | [8] 0.008 | [9] 0.023

CDK2AP2 (UniProt O75956)
Sequence of UniProt O75956 (O75956 whole entry, looked up): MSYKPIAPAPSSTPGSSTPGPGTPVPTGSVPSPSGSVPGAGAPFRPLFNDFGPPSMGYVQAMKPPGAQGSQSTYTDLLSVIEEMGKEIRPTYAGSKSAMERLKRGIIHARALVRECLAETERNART
inactive: erlotinib -0.142 | [1] -0.007 | [2] 0.037 | [3] 0.043 | [4] 0.063 | [5] 0.103 | [6] 0.007 | [7] 0

CSTF3 (UniProt Q12996)
inactive: erlotinib -0.038 | [1] 0.012 | [2] -0.003 | [3] 0.015 | [4] 0.014 | [5] 0.077 | [6] -0.032 | [7] 0.035 | [8] 0.027 | [9] -0.027

COX6B1 (UniProt P14854)
Sequence of UniProt P14854 (P14854 whole entry, looked up): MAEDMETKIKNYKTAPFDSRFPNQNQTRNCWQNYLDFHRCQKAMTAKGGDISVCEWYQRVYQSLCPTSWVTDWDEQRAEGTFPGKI
inactive: erlotinib 0.027 | [1] 0.011 | [2] 0.247 | [3] -0.045 | [4] 0.118 | [5] 0.048 | [6] 0 | [7] -0.037 | [8] -0.003 | [9] -0.019

CCAR2 isoform 2 (UniProt Q8N163)
Sequence of UniProt Q8N163 (Q8N163 whole entry, looked up): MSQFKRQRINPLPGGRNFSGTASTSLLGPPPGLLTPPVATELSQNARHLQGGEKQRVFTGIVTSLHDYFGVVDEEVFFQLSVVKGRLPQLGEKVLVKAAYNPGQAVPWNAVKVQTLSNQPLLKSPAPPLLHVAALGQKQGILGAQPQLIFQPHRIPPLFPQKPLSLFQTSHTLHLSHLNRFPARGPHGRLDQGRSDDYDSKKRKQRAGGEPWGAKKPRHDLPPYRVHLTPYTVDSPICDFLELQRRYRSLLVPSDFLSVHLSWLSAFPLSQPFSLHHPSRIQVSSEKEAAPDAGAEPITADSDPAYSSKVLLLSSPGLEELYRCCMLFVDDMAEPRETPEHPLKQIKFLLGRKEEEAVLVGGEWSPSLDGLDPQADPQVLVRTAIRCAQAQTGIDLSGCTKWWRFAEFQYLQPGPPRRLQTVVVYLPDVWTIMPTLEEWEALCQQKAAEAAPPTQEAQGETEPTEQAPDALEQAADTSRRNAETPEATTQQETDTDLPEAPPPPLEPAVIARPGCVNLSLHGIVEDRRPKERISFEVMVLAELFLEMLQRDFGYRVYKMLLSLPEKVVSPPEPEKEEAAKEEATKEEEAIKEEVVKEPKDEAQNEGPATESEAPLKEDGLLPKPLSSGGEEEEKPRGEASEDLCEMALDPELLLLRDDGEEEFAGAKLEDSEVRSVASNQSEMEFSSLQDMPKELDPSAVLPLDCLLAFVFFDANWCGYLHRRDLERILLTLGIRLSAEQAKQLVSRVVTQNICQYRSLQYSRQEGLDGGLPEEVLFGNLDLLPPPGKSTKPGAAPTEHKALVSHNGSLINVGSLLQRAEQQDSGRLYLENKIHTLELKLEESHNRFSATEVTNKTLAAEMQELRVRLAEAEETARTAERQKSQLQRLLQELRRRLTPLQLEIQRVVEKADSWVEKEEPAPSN
inactive: erlotinib 0.027 | [1] 0.063 | [2] 0.033 | [3] -0.014 | [4] 0.071 | [5] 0 | [6] 0.014 | [7] -0.039 | [8] 0.001 | [9] 0.007

C16orf58 (UniProt Q96GQ5)
Sequence of UniProt Q96GQ5 (Q96GQ5 whole entry, looked up): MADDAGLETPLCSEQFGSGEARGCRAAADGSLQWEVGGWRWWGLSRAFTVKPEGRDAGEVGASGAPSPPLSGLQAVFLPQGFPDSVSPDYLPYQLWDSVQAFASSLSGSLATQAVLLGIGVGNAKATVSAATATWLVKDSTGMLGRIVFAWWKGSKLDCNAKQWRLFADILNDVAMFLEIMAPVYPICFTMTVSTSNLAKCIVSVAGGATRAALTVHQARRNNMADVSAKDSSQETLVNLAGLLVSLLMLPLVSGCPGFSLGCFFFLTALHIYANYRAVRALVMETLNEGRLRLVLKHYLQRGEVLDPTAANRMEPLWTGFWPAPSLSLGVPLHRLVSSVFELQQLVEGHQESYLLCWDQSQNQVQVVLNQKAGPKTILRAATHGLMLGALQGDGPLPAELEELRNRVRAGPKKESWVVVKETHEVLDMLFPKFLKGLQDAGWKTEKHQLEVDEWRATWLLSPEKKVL
inactive: erlotinib 0.033 | [1] 0.01 | [2] 0.051 | [3] 0.023 | [4] 0.061 | [5] 0.042 | [6] -0.001 | [7] -0.021 | [8] 0.006 | [9] 0.036

CASP2 (UniProt P42575)
Sequence of UniProt P42575 (P42575 whole entry, looked up): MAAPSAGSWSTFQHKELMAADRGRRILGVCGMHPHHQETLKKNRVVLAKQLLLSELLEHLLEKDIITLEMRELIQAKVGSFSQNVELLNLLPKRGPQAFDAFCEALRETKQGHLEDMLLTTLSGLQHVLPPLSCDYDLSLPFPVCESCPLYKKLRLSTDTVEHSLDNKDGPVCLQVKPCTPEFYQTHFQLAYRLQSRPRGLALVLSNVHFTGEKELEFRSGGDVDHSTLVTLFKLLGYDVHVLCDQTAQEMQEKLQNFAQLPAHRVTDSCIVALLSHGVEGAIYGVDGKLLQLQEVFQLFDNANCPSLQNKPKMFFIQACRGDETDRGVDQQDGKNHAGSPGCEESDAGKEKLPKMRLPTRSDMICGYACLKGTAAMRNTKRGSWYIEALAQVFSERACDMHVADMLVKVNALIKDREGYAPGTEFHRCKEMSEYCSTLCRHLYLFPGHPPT
inactive: erlotinib 0.069 | [1] -0.007 | [2] 0.056 | [3] -0.011 | [4] 0.054 | [5] -0.025 | [6] -0.011 | [7] 0.028 | [8] 0.004 | [9] -0.053

CD81 (UniProt P60033)
inactive: erlotinib -0.065 | [1] 0.033 | [2] 0.059 | [3] 0.039 | [4] -0.065 | [5] 0.059 | [6] 0.013 | [7] -0.043 | [8] 0.098 | [9] 0.206

CRYM-AS1 (UniProt A6NIL9)
inactive: erlotinib 0.13 | [1] -0.214 | [2] 0.027 | [3] 0.23 | [4] 0.089 | [5] -0.725 | [6] 0.024 | [7] 0.073 | [8] -0.27 | [9] 0.108

CCAR1 (UniProt Q8IX12)
inactive: erlotinib 0.052 | [1] 0.057 | [2] -0.002 | [3] 0.014 | [4] 0.071 | [5] 0.039 | [6] -0.021 | [7] 0.024 | [8] 0.027 | [9] -0.085

CSNK1A1 (UniProt P48729)
inactive: erlotinib 0.073 | [1] 0.002 | [2] -0.028 | [3] -0.002 | [4] -0.008 | [5] 0.018 | [6] -0.029 | [7] -0.088 | [8] 0.001 | [9] -0.064

CHAF1A (UniProt Q13111)
Sequence of UniProt Q13111 (Q13111 whole entry, looked up): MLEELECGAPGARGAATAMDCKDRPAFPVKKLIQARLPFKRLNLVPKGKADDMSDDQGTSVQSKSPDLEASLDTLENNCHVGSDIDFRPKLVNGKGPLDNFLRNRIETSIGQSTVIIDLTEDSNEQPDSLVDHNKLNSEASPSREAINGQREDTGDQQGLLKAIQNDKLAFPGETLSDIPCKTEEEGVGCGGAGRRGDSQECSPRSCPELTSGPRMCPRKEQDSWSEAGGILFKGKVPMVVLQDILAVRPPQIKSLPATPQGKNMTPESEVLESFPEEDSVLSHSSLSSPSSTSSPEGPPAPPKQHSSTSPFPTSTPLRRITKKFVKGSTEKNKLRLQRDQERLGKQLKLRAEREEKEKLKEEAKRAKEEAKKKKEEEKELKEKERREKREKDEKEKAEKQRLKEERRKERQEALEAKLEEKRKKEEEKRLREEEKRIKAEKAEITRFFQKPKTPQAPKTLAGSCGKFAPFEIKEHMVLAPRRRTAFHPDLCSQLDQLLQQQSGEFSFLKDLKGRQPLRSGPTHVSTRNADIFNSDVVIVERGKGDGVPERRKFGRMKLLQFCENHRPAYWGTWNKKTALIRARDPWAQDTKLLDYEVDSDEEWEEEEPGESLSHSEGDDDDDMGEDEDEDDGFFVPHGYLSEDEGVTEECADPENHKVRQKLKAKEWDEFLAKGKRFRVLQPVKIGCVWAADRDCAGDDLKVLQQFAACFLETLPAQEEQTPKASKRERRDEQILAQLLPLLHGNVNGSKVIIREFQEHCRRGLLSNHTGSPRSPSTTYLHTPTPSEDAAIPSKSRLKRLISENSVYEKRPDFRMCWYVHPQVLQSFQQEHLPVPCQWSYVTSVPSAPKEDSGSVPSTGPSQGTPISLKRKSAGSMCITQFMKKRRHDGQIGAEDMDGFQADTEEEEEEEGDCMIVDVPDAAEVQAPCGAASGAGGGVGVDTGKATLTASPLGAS
inactive: erlotinib -0.046 | [1] -0.014 | [2] -0.121 | [3] 0.053 | [4] 0.027 | [5] 0.135 | [6] -0.047 | [7] -0.114

CCNC (UniProt P24863)
inactive: erlotinib -0.056 | [1] -0.077 | [2] -0.122 | [3] -0.026 | [4] 0.096 | [5] 0.256 | [6] -0.001 | [7] 0.209

CSNK1D (UniProt P48730)
inactive: erlotinib 0.033 | [1] -0.02 | [2] -0.143 | [3] 0.011 | [4] -0.05 | [5] 0.051 | [6] 0.165 | [7] 0.258 | [8] -0.035 | [9] -0.086

CLPP (UniProt Q16740)
Sequence of UniProt Q16740 (Q16740 whole entry, looked up): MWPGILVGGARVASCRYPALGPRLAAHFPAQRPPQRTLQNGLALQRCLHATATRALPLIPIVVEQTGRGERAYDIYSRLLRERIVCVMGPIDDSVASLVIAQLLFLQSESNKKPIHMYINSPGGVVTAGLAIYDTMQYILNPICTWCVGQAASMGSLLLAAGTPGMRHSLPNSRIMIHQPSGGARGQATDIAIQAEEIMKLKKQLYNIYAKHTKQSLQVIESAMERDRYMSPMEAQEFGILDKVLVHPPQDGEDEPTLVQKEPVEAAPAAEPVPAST
inactive: erlotinib -0.025 | [1] 0.013 | [2] -0.069 | [3] 0.037 | [4] 0.042 | [5] 0.003 | [6] 0.023 | [7] 0.035 | [8] -0.028 | [9] 0.022

COQ7 (UniProt Q99807)
Sequence of UniProt Q99807 (Q99807 whole entry, looked up): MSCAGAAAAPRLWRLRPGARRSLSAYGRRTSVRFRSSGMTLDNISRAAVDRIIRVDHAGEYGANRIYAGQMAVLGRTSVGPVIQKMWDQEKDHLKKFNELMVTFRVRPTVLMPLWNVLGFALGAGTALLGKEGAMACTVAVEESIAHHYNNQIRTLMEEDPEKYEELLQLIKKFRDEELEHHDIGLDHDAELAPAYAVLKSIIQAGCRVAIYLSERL
inactive: erlotinib 0.082 | [1] -0.014 | [2] 0.075 | [3] 0.023 | [4] -0.005 | [5] 0.068 | [6] -0.024 | [7] -0.009 | [8] 0.02 | [9] 0.052

CHAMP1 (UniProt Q96JM3)
inactive: erlotinib 0.083 | [1] 0.004 | [2] 0.075 | [3] 0.03 | [4] 0.023 | [5] 0.014 | [6] -0.01 | [7] -0.06 | [8] 0.004 | [9] 0.064

CA1 (UniProt P00915)
inactive: erlotinib -0.025 | [1] 0.022 | [2] 0.03 | [3] 0.006 | [4] -0.079 | [5] 0.009 | [6] 0.064 | [7] 0.004 | [8] 0.018 | [9] 0.054

CDC25B isoform 4 (UniProt P30305)
inactive: erlotinib -0.031 | [1] 0.117 | [2] 0.036 | [3] 0.044 | [4] -0.062 | [5] 0.131 | [6] -0.007 | [7] -0.047

CERS2 (UniProt Q96G23)
inactive: erlotinib 0.032 | [1] 0.001 | [2] 0.013 | [3] 0.007 | [4] 0.004 | [5] 0.033 | [6] 0.01 | [7] -0.025 | [8] 0.074 | [9] 0.087

CDK4 (UniProt P11802)
Sequence of UniProt P11802 (P11802 whole entry, looked up): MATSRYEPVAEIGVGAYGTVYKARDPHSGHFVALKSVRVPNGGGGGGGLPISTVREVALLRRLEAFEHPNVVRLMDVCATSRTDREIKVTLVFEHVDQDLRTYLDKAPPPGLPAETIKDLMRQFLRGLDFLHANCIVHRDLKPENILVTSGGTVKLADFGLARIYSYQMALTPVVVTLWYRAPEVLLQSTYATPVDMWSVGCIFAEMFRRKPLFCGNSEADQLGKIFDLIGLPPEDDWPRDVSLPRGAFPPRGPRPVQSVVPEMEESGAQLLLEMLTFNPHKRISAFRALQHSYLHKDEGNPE
inactive: erlotinib 0.075 | [1] -0.244 | [2] -0.008 | [3] -0.086 | [4] 0.329 | [5] 0.11 | [6] -0.067 | [7] 0.032

COQ9 (UniProt O75208)
Sequence of UniProt O75208 (O75208 whole entry, looked up): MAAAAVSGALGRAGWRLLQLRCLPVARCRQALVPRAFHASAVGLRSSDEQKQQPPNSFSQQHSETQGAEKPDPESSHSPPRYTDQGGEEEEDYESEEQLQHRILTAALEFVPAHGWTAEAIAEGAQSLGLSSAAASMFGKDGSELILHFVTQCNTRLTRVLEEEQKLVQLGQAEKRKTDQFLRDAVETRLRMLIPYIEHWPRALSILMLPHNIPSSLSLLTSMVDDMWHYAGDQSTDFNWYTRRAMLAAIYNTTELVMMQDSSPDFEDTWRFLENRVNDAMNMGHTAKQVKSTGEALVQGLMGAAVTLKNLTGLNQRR
inactive: erlotinib 0.035 | [1] 0.082 | [2] 0.006 | [3] 0.016 | [4] 0.034 | [5] 0.056 | [6] 0.012 | [7] 0.008 | [8] -0.018 | [9] -0.001

CDK5RAP3 isoform 4 (UniProt Q96JB5)
inactive: erlotinib 0.089 | [1] 0.027 | [2] 0.042 | [3] -0.017 | [4] 0.01 | [5] 0.023 | [6] 0.033 | [7] 0.041 | [8] -0.003 | [9] -0.068

COX5A (UniProt P20674)
Sequence of UniProt P20674 (P20674 whole entry, looked up): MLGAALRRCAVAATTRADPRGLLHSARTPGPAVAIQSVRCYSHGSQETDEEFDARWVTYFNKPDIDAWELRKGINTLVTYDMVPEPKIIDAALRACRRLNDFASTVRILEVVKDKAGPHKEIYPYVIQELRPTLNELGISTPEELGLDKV
inactive: erlotinib -0.005 | [1] -0.05 | [2] 0.104 | [3] 0.052 | [4] 0.045 | [5] 0.016 | [6] 0.183 | [7] 0.051 | [8] -0.026 | [9] -0.081

CDKN1B (UniProt P46527)
inactive: erlotinib -0.076 | [1] 0.027 | [2] -0.133 | [3] 0.064 | [4] -0.217 | [5] -0.049 | [6] -0.1 | [7] -0.01

CLSPN (UniProt Q9HAW4)
inactive: erlotinib -0.09 | [1] -0.022 | [2] -0.024 | [3] 0.02 | [4] -0.035 | [5] 0.032 | [6] -0.062 | [7] -0.027 | [8] -0.083 | [9] 0.033

COMMD2 (UniProt Q86X83)
Sequence of UniProt Q86X83 (Q86X83 whole entry, looked up): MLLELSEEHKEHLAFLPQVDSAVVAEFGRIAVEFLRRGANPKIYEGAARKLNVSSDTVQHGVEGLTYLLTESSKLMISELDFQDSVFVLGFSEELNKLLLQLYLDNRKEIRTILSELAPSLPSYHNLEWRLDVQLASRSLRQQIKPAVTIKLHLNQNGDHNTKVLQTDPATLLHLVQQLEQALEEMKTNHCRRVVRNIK
inactive: erlotinib 0.114 | [1] 0.049 | [2] -0.053 | [3] 0.085 | [4] 0.091 | [5] -0.02 | [6] -0.017 | [7] 0.058 | [8] 0.071 | [9] -0.119

CHST10 (UniProt O43529)
inactive: erlotinib 0.013 | [1] -0.168 | [2] -0.144 | [3] -0.058 | [4] -0.111 | [5] 0.03 | [6] 0.067 | [7] 0.101 | [8] 0.008 | [9] 0.06

CKB (UniProt P12277)
Sequence of UniProt P12277 (P12277 whole entry, looked up): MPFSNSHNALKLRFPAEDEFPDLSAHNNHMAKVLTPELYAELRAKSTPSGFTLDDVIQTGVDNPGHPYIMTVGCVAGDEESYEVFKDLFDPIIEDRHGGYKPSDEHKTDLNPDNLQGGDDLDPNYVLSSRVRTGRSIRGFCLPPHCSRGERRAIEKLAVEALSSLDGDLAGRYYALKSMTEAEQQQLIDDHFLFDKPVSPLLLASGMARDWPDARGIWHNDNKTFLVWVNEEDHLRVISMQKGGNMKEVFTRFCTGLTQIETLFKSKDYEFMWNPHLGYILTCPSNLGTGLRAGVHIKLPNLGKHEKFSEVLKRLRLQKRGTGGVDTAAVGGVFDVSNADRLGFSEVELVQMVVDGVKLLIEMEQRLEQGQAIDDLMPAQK
inactive: erlotinib 0.011 | [1] 0.045 | [2] 0.052 | [3] 0.035 | [4] 0.018 | [5] -0.038 | [6] 0.01 | [7] 0.065 | [8] 0.022 | [9] 0.027
